Assay outcomes (PubChem BioAssay)
TAG inh: inhibitors of triacylglycerol accumulation, primary screen, cell-based, uHTS, fluorescence, H9c2; inhibition, % at 12.5 µM; H9c2 cells, Nile Red lipid (TAG) fluorescence; cells loaded with 200 µM oleic acid; AID 651582, 2012; 230,000 compounds, 0.66% hits;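 active = pattern-corrected inhibition of lipid staining of at least 50% with the nuclear-stain viability signal not falling by more than 50%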;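 note: 0% = DMSO wells and 100% = triacsin C control wells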
H9c2 protect: cardioprotection against H2O2-induced cell death, primary screen, uHTS, H9c2 cells, ATPLite luminescence; protection from H2O2 cell death, % at 20 µM; H9c2 cardiomyocytes, H2O2 injury protection, 2 h; 360,000 compounds, 0.63% hits;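 active = compounds giving at least 50% protection of heart cells from peroxide-induced death in the single-dose screen, raw or plate-pattern-corrected value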;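 note: 0% = DMSO wells with peroxide and 100% = DMSO wells without peroxide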
iPSC survival up: enhancers of single-cell hiPSC survival, primary screen, ATPlite luminescence; 100% = ROCK inhibitor wells, 0% = DMSO; survival enhancement, % at 20 µM; 360,000 compounds, 0.044% hits; AID 602274, 2012; in the data active = survival enhancement above about 18%;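 note: cells exposed to compounds for 16 hours before the ATP read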
CRFBP-R2 block: antagonists of CRF-BP/CRF-R2 complex, primary screen, cell-based, HEK293, calcium dye fluorescence, uHTS; CRF-induced calcium fluorescence; inhibition, % at 11.8 µM; 350,000 compounds, 0.59% hits; AID 588475, 2011;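 active = inhibition of the ligand-induced calcium signal above about 50% at the single tested concentration, limit read from the data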
SKN-1 inh: suppressors of acrylamide-induced Pgst-4::GFP reporter in worms, primary screen, SKN-1 inhibitor project, whole organism, uHTS, GFP/RFP fluorescence ratio, strain VP596. 360,000 compounds, 0.49% hits. inhibition, % at 21.8 µM. C. elegans VP596 Pgst-4::GFP/RFP ratio, 24 h;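 active = interference check ratio from 0.5 to 1.5 plus GFP to RFP signal ratio inhibition reaching or exceeding a fixed threshold, cut at about 30% in these data, passing the limit was not always enough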
CRFR2-BP ag: agonists of CRF-BP/CRF-R2 complex, primary screen, cell-based, HEK293, calcium dye fluorescence, uHTS. 350,000 compounds, 0.46% hits. activation, % at 13.2 µM. calcium dye fluorescence (FLIPR); percent of saturating CRF peptide response. AID 588473, 2011;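 active = activation of at least 50%, plus an integration ratio under a set limit after plate pattern correction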;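 note: plate controls were neutral control wells without compound for no effect and CRF at EC100 for full effect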
The depositor's hits bear a star; · = no result shown; ! = a repeat was not active. An excerpt weighted towards active compounds, which were near 2.5% of everything screened.

SMILES	TAG inh	H9c2 protect	iPSC survival up	CRFBP-R2 block	SKN-1 inh	CRFR2-BP ag
O=C(COC(=O)c1cc2ccccc2cc1O)NC1CCCCC1	-2	-15	0	87*	12	-1
Cc1ccc(S(=O)(=O)Nc2ccc3c4c(cccc24)CC3)c(C)c1	22	-24	-1	-22	23	-1
N#C/C(=N\Nc1c(Cl)cccc1Cl)C(=O)NN	-7	0	3	24	31	-4
CC(=O)Nc1ccc2c(c1)Cc1cc(N3C(=O)C=CC3=O)ccc1-2	19	-20	4	-40	6	51*
CC(C)NC(=O)C1(C)CN(S(C)(=O)=O)CC(=O)N1Cc1ccc2c(c1)OCO2 (stereo unspecified)	·	·	·	·	6	·
O=C1C=CC(=O)N1c1ccc2c(c1)Cc1cc(F)ccc1-2	34	-20	-2	-4	2	3
O=C(CCc1nc2ccccc2c(=O)[nH]1)N1CCN(c2ccc(F)cc2)CC1	23	72*	0	9	-12	2
CCn1nc(-c2ccccc2)c2nc3ccccc3nc21	-7	-11	-2	-188	-29	160*
Cc1nc2ccccc2c2c(N)c3ccccc3n12	-1	66*	0	1	-1	-1
CCOc1cc(NC(=O)c2ccco2)c(OCC)cc1NC(=O)c1ccco1	·	-2	0	-10	4	0
CC(C)CC1Nc2ncnc(N3CCN(c4ccccc4)CC3)c2N(Cc2ccccc2)C1=O (stereo unspecified)	30	-3	23*!	-5	-5	1
Cc1nc2ccccc2n1-c1ccccc1	-6	5	-1	-5	5	-3
c1ccc(-c2csc(N3CCSCC3)n2)cc1	2	-15	-1	-20	29	0
N/C(=N\OC(=O)c1ccc(Cl)cc1)c1cccnc1	15	-22	-2	2	29*	0
O=c1[nH]c(CN2CCN(C/C=C/c3ccccc3)CC2)nc2cc(Cl)ccc12	·	8	-2	-20	-25	1
O=C(O)C1C2C=CC(C2)C1C(=O)NCCc1cccc(Cl)c1 (stereo unspecified)	-16	3	0	50*	-7	1
CCOc1ccc(-c2cc(C(=O)Nc3cc(OC)c(OC)c(OC)c3)[nH]n2)c(C)c1	3	22	3	·	-2	·
O=C(NCCc1ccccc1)C1Cc2c(-c3ccc(Cl)cc3)ccnc2O1 (stereo unspecified)	13	-2	0	·	18	·
COc1cc(C2Nc3ccc4ccccc4c3C3=C2C(=O)CC(C)(C)C3)ccc1OCC(=O)O (stereo unspecified)	7	-2	2	1	5	0
CCc1ccc(OCC(=O)c2c(O)c3ccccc3oc2=O)cc1	-16	-4	0	12	-7	-4
COc1ccccc1CNC(=O)COC(=O)c1ccccc1-c1ccccc1	-16	-9	0	23	1	-2
Cc1ccc(/C(O)=C/c2nc3ccccc3oc2=O)cc1	7	-15	-1	-60	9	60*
O=c1[nH]c(CN2CCCC2)nc2sc3c(c12)CCC3	-5	56*	0	7	6	2
Brc1cc(Br)c2nc(-c3cccs3)ccc2c1	-4	-4	-1	-24	58*	1
O=C(NCc1cccnc1)NC1(C(F)(F)F)Oc2ccc(Cl)cc2O1 (stereo unspecified)	5	58*	-4	-26	2	1
SMILES	TAG inh	H9c2 protect	iPSC survival up	CRFBP-R2 block	SKN-1 inh	CRFR2-BP ag
CCC(C)(C)c1ccc(Oc2ccc(N)cc2)cc1	69*	-10	0	-19	3	4
O=C(OCCN1C(=O)c2cccc3c(N4CCOCC4)ccc(c23)C1=O)c1ccccc1Cl	-18	-9	1	-165	-6	170*
O=c1c2ccccc2c(C=Nc2ccc(S(=O)(=O)N3CCCCC3)cc2)c(O)n1-c1ccc(Cl)cn1	·	-2	0	5	6	0
CCOC(=O)c1cc(C#N)c(SCC(N)=O)[nH]c1=O	0	-1	0	1	17	10
COC(=O)C1=C(C(=O)OC)[C@@H]2N(Cc3ccccc3)c3ccccc3[C@@]23C[C@@H](C(=O)OC)N(C(=O)NC(C)(C)C)C3=N1	11	-1	-1	2	16	-1
CCOc1ccccc1-c1cc(NC)ncn1	-4	-2	0	·	-5	·
Cc1cc([N+](=O)[O-])nn1Cc1ccc(C(=O)N/N=C/c2ccc(O)cc2O)cc1	·	38	-2	18	1	-1
CN(Cc1ccc(C(C)(C)C)cc1)C(=O)C1CCN(C(=O)Nc2ccccc2)CC1	37	-5	0	-11	-1	0
O=c1c(O)c(-c2cccs2)oc2ccccc12	-8	30	-1	-64	7	108*
CN1CCOCCOc2ccccc2OCCOCC1	8	-2	0	-8	2	2
COC(=O)c1ccsc1NC(=O)CN1CCN(c2ncccn2)CC1	·	19	0	1	-2	-2
O=C(Cn1[nH]c(=O)c2ccccc2c1=O)OCC(=O)c1ccc(F)cc1	0	31	0	13	8	-4
COc1ccc(C=NNc2nc3c([nH]2)c(=O)n(C)c(=O)n3C)cc1	-10	73*	0	-7	-9	-2
Cc1ccccc1NC(=O)c1ccc(OCc2c(C)noc2C)cc1	-5	0	-2	6	12	0
CN(C)c1ccc(C=C2SC(=S)NC2=O)cc1	-18	-10	-3	-90	40*	132*
COC(=O)c1ccc(CNC(=O)COC(=O)CC23CC4CC(CC(Br)(C4)C2)C3)cc1	-9	0	-2	51*	9	1
CCSc1nc(N2CCOCC2)c2c(c1C#N)CC(C)(C)N(C)C2	8	-4	-6	18	-16	-2
CCc1ccccc1N1C(=O)C2CC(C)=C(C)CC2C1=O (stereo unspecified)	·	-1	1	50*	-1	0
